# TDP1 cell CPT: growth inhibition of DT40 Tdp1-/-;hTDP1 cells with camptothecin (screen for TDP1 inhibitors); chicken DT40 Tdp1-/-;hTDP1 cells + 20 nM CPT, ATP luminescence, 48 h; Potency, µM (doses to about 46.2 µM), for inactives: top-dose activity change, negative = growth inhibition, actives largely listed as inhibitors; 420,000 tested, 12% active; AID 686979; also: potency is read from the fitted curve at half-maximal effect; nearly all actives have a fitted effect of over 55% in size
#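 Cell growth measured by CellTiter-Glo luminescence after a minimum 48 h, 37 C compound exposure with 20 nM CPT in Tdp1-knockout DT40 cells stably expressing hTDP1, seeded 400/well; qHTS titration format.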
# ALOX12 inh: inhibitors of human 12S-lipoxygenase ALOX12; P18054; purified 12hLO, xylenol orange hydroperoxide absorbance; Potency, µM (titrated, usually from 108 µM), for the others: at the top dose activity change, negative = inhibition, usual class: inhibitors; 580,000 tested, 1.1% active; also: potency is read from the fitted curve at half-maximal effect
# Target sequence (P18054 whole entry, looked up): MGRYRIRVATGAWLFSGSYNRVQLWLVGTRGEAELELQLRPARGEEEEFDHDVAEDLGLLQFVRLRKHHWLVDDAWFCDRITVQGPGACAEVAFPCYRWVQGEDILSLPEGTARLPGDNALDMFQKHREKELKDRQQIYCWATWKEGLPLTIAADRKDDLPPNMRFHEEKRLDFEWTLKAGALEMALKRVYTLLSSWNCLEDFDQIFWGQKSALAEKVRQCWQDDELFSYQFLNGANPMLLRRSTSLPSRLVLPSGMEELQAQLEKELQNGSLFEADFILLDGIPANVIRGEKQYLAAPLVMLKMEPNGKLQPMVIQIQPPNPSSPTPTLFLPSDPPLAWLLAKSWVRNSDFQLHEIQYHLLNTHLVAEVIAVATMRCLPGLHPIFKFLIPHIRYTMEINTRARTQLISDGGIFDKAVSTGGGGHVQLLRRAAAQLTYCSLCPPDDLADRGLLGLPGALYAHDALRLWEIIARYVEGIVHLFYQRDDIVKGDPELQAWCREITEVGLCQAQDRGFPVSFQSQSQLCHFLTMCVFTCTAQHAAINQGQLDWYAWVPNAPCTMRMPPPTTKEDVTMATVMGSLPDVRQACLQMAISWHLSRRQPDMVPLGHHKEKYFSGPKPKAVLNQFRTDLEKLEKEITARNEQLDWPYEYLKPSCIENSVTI
#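 Hydroperoxide product was detected by ferrous iron/xylenol orange as the 573 to 405 nm absorbance ratio. Arachidonic acid at 40 uM (final) was turned over for 30 min at room temperature by 150 nM human 12hLO, pH 7.0 Hepes buffer, after 15 min compound preincubation.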
# HT1080-NT tox: kills 2HG-producing HT-1080-NT fibrosarcoma cells. HT-1080-NT fibrosarcoma viability, CellTiter-Glo ATP luminescence, 48 h. Potency, µM (highest dose often 46.1 µM), for the others: at the top dose activity, negative = less viability, actives largely listed as cytotoxic. 360,000 tested, 1.6% active. AID 686970;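 also: NT is the 2HG producing partner of a matched IDH1 knockdown line; potency is read from the fitted curve at half-maximal effect; 0% = DMSO-treated cells and -100% = media-only wells without cells; nearly all actives have a fitted effect of over 55% in size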
#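 A 48-hour cytotoxicity screen used HT-1080-NT cells plated 2 hours before compound delivery. ATP-based CellTiter-Glo luminescence measured viability, normalized to DMSO and no-cell controls.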
# TDP1 cell noCPT: qHTS for Inhibitors of human tyrosyl-DNA phosphodiesterase 1 (TDP1): qHTS in cells in absence of CPT; 420,000 tested, 15% active; DT40 Tdp1-/- hTDP1 cells, no CPT, ATP luminescence, 48 h; Potency, µM (highest dose often 46.2 µM), for the others: at the top dose activity change, negative = growth inhibition, hits mostly inhibitors; also: potency is read from the fitted curve at half-maximal effect; nearly all actives have a fitted effect of over 55% in size
#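 Cells were dispensed at 400 per well, compounds added by pin tool, plates incubated ≥48 hr at 37 °C, then CellTiter-Glo added for 30 min at room temperature before luminescence reading. Line: DT40 Tdp1-/- complemented with hTDP1; camptothecin omitted.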
# HT1080 IDH1KD tx: kills HT-1080 cells with IDH1 knockdown. Potency, µM (titrated, usually from 46.1 µM), for inactives: at the highest dose activity, negative = toxicity, most hits filed as cytotoxic. HT-1080 IDH1 knockdown viability, ATP luminescence, 48 h. 360,000 tested, 2% active;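 also: potency is read from the fitted curve at half-maximal effect; 0% = DMSO wells and -100% = cell-free medium wells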
#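 Cytotoxicity counter-line: IDH1KD HT-1080, 48 h, CellTiter-Glo. Curves classed by r2, magnitude and activity.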
# IL1B secr inh: inhibitors of inflammasome signaling (IL-1 beta secretion); THP-1 LPS/ATP IL-1B secretion, AlphaLISA, 16 h; stronger effect = lower value; activity change, % at 57.5 µM; 360,000 tested, 4.7% active; AID 743279; in the data active = activity change below about -50%; inconclusive = mostly about -30% to -49%
#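 THP-1 cells pretreated 1 hr with compounds (up to 57.5 uM final), then stimulated with LPS (250 ng/mL final) plus ATP (1.25 mM final); secreted IL-1B measured by AlphaLISA after 16 hr, decreased signal indicating inhibition.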
# * = called active by the depositor; u = inconclusive; x = not tested or not shown; [ ] = another dose, or the depositor's remark. Shown is part of a subset that was picked to be rich in hits. Unless noted, calls follow the shape of the dose curve; as a rule, active = well fitted curve in the direction sought with a large enough effect; inconclusive = small, poorly fitted or top-dose-only effect, or another doubt; inactive = no such curve, though single readings can be large; an effect the other way counts as inactive or inconclusive. Unless noted, % is scaled to controls: 0 for no effect and ±100 for the full control effect.
SMILES,TDP1 cell CPT,ALOX12 inh,HT1080-NT tox,TDP1 cell noCPT,HT1080 IDH1KD tx,IL1B secr inh
CC(C)OCCCn1c(SCC(N)=O)nc2c(sc3ccccc32)c1=O,21µM*,-13%,x,u,x,x
O=C(CCc1c[nH]c2ccccc12)N1CCC([C@@H]2CNC[C@H]2CO)CC1,x,10%,x,x,x,x
O=C(c1ccc2c(c1)CCN2S(=O)(=O)c1ccccc1)N1CCN(c2cccc(Cl)c2)CC1,u,-8%,x,u,x,x
CCc1ccc(S(=O)(=O)N[C@@H]2COCC[C@H]2Oc2ccccn2)s1,x,35%,x,x,x,x
Cc1ccc(C(=O)N(CCN2CCCCC2)CC2CCCN(C3CCCC3)C2)s1 (stereo not drawn),u,61%,u,21µM*,-13%,0
COc1ccc(CCC(=O)Nc2cnc3ccccc3c2)cc1,0%,13µM*,10%,4%,12%,-5
Cc1cccc(N2CCN(C(=O)C(C)n3nc(C)n4c(cc5occc54)c3=O)CC2)c1C (stereo not drawn),u,u,-8%,18µM*,-15%,-1
COc1ccc(-c2csc(NC(C)c3nc4cc(Cl)c(Cl)cc4n3CCCO)n2)cc1 (stereo not drawn),u,u,u,15µM*,u,-26
Cc1ccc(C)c(N2CCN(C(=O)Cn3cnc4onc(-c5ccc(F)cc5)c4c3=O)CC2)c1,23µM*,-12%,x,u,x,x
O=C(NCCC1CCCCN1S(=O)(=O)c1cccs1)C(=O)Nc1ccccc1F (stereo not drawn),u,-6%,5%,23µM*,6%,4
CCN1C(=O)C2CC3(CCN(Cc4cn[nH]c4-c4cccs4)CC3)CN2C1=O (stereo not drawn),x,14%,x,x,x,x
CN(C)c1ccc(/C=C/c2ccc3ccccc3[n+]2[O-])cc1,20µM*,x,x,13µM*,x,x
Cc1cc(C(=O)N2CCC(n3c(C)cnc3C3CCC3)CC2)nn1C,x,1%,x,x,x,x
COc1ccc2c(c1)CCCC1(CCCO2)CCCO1 (stereo not drawn),x,14%,x,x,x,x
CC1CCCCC1NC(=O)COC(=O)c1c2c(nc3ccccc13)/C(=C\c1ccco1)CC2 (stereo not drawn),29µM*,16µM*,-20%,23µM*,-6%,u
CCCOC(=O)COc1ccc2c(=O)c(-c3ccccc3)coc2c1,x,31%,x,x,x,x
COc1ccc(NC(=O)N2CCCC(c3nc(-c4ccc(OC)cc4)no3)C2)cc1 (stereo not drawn),u,-5%,-3%,u,-24%,-54*
Cc1ccc2c(n1)N(C)[C@H](CO)CCN(C1Cc3ccccc3C1)C2,x,-20%[176 µM],x,x,x,x
Cc1cc(C#Cc2c(-c3ccccc3)n(C)c3ccccc23)ccc1F,u,2%,3%,-26%,5%,2
C[C@@H](O)[C@H](N)C(=O)NCc1nc(-c2cccc(F)c2)c(-c2ccccn2)[nH]1,x,85%,x,x,x,x
Cc1ccccc1CN1C(=O)CSCC1(C)C(=O)NCc1ccccc1 (stereo not drawn),-5%,1%,8%,-16%,8%,-15
COc1ccc(CNC(=O)C2=CC(c3ccc(OC)c(OC)c3)=NS(=O)(=O)N2C)cc1,u,-13%,-10%,u,1%,0
CCN(CC)c1nc(N)c2c(N)nc(OC)cc2c1C#N,15µM*,-9%,4%,23µM*,0%,-2
Cc1cccc(N2CCN(C(=O)[C@H](C)N3C(=O)C4CC=CCC4C3=O)CC2)c1C (stereo partly drawn),23µM*,-1%,1%,26µM*,-9%,-15
C/C(=N\NC(=O)c1nnn(-c2nonc2N)c1CN(C)c1ccccc1)c1ccccc1O,8.2µM*,-1%,u,6.5µM*,u,93
SMILES,TDP1 cell CPT,ALOX12 inh,HT1080-NT tox,TDP1 cell noCPT,HT1080 IDH1KD tx,IL1B secr inh
COc1ccc(C(=O)N2CCCC(c3nc(-c4cnccn4)no3)CCNC(=O)CC2)cn1 (stereo not drawn),x,76%,x,x,x,x
COC(=O)c1cc(NC(=O)c2c(F)c(F)c(F)c(F)c2F)cc(C(=O)OC)c1,u,4%,1%,u,6%,u
O=C(Nc1cccnc1)c1ccc(-c2cc(Cl)ccc2Cl)o1,u,u,-6%,21µM*,0%,-16
Cc1ccc(Cn2c(CN3CCC(C(=O)NCCc4ccccc4)CC3)cc3ccccc32)cc1,23µM*,-14%,x,16µM*,x,x
O=C1C2C3c4ccccc4C(c4ccccc43)[C@@H]2C(=O)N1c1cccnc1 (stereo partly drawn),u,2%,4%,23µM*,7%,-5
COc1ccccc1OCCOCCOc1c(C)cc(C)cc1Br,u,5%,4%,23µM*,11%,-2
O=C(c1cccnc1)N1CCCCC1c1nc(C2CC2)n[nH]1 (stereo not drawn),x,28%,x,x,x,x
Cc1ncsc1CN1C(=O)CO[C@H](c2ccc(NC(=O)c3cccnc3)cc2)[C@H]1CO,x,60%,x,x,x,x
COc1cccc(C(C)(O)c2nc(-c3cncnc3)cs2)c1 (stereo not drawn),u,u,12%,u,16%,43
N/C(=N\c1nc2c(c(=O)[nH]1)CCCC2)Nc1ccccc1Sc1ccccc1,11µM*,3%,12%,20µM*,8%,29
Cn1c(=O)n(C)c2cc(NC(=O)CCl)ccc21,10µM*,u,u,12µM*,u,-91*
Cc1ccc(NC(=O)C2CCN(S(=O)(=O)c3ccc4c(c3)CC(C)N4C(=O)C3CCC3)CC2)nc1 (stereo not drawn),16µM*,15%,-26%,u,u,-81*
Cc1cc(C)c2nc(C)cc(Nc3ccc(C(=O)N(C)C)cc3)c2c1,18%,x,-1%,-10%,1%,12
Cc1cc(C)n2c(NC3CCCCC3)c(-c3ccccn3)nc2n1,u,-19%,-7%,23µM*,4%,43
O=C(CCc1nnc(C2(c3ccc(Cl)cc3)CCC2)o1)NCCCn1cccn1,10%,0%,0%,6%,0%,25
CCC(=O)N/C(N)=N/c1nc2ccccc2o1,u,248%,22%,u,21%,29
Cn1cccc1/C=N/N1CCN(Cc2ccccc2Cl)CC1,-13%,0%,-4%,2.6µM*,-5%,-19

# Screening results as filed in PubChem.
